Experiments:
[1] = target: T1, Aspartate--tRNA(Asp/Asn) ligase (Mycobacterium tuberculosis (strain ATCC 25618 / H37Rv)) (UniProt P9WFW3); test: Assay for Asp RNA synthetase-1 from Mycobacterium tuberculosis; assay type: functional; design: scale not given: direction of the effect not stated beside the values; conditions: 30 µM; note: in the data most compounds retested in dose-response had high values
T1 sequence (whole entry): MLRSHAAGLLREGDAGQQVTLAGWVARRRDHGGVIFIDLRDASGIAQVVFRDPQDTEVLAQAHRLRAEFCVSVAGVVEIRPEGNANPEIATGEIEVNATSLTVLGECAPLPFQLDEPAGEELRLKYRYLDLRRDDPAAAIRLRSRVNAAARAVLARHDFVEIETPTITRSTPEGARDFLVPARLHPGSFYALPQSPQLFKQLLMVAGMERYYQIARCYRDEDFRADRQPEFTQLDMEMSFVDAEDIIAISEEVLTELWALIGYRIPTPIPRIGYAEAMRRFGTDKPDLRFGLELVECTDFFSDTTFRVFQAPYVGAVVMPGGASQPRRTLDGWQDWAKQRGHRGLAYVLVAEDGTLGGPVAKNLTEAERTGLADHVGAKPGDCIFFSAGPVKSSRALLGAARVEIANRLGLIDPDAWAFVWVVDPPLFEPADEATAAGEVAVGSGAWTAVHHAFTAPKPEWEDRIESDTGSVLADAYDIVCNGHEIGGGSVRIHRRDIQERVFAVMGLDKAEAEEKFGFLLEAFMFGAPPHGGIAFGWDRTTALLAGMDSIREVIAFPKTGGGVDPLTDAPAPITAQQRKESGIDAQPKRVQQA

[2] = target: Shiga toxin 2 (Escherichia coli O157:H7) (UniProt P09385+P09386); test: E. coli 0.157:H7 Shiga Toxin SOP - stx2 screening assay; assay type: functional; design: scale not given: direction of the effect not stated beside the values; conditions: 30 µM

| SMILES | Percent Effect [1] [%] | Percent Effect [2] [%] |
| --- | --- | --- |
| O=C(c1ccc(Cl)c(Cl)c1)N1CCCC(n2cncn2)C1 (centres undefined) | -2.85 | 15.6 |
| Cc1cnn(CC2CCCN2Cc2nnc(Cc3ccccc3)o2)c1 (centres undefined) | -0.062 | 20 |
| Cc1ccsc1CN(CCN(C)C)Cc1ccccn1 | -0.167 | 1.36 |
| Cc1ccc(-c2cc(N)c(=O)n(CC(=O)NC3CCCCC3)n2)s1 | 1.95 | 13.1 |
| CNC(=O)CN(C)c1nc(-c2ccncc2)nc2c1CCN(C(C)=O)C2 | -1.03 | -0.42 |
| Cc1ccc(CNC(=O)Nc2cc(C(F)(F)F)c[nH]c2=O)cn1 | -6.46 | 8.32 |
| O=C(NCC1CC1)C1CN(C(=O)c2ccncc2)CC12CCOCC2 (centres undefined) | 3.22 | -21.5 |
| Cc1ccc2c(n1)N(CCn1cccn1)CCN(C(=O)CC1CC1)C2 | -3.03 | 2.2 |
| Cc1noc(CN2CCOC(CN(C)C)C2)n1 (centres undefined) | -7.81 | -10.9 |
| CCc1ccc(C(=O)N2CCN(CC(C)O)CC2)o1 (centres undefined) | 0.745 | 5.26 |
| Cn1c(C(F)(F)F)nn(CCNC(=O)CSCc2ccccc2)c1=O | -5.63 | 4.5 |
| CO[C@H]1CCN(S(=O)(=O)c2cn(C)cn2)[C@H]1Cc1cccnc1 | -0.175 | -10.2 |
| CN(C)CC1CN(Cc2csc(C3CCCC3)n2)CCO1 (centres undefined) | 1.38 | 14.5 |
| O=C(CCc1cccc(F)c1F)N1CCN(Cc2ccco2)CC1 | 0.502 | -2.83 |
| NC(=O)c1cc(C2CCCN(CCOCC(F)(F)F)C2)n[nH]1 (centres undefined) | -1.37 | -3.62 |
| O=C(CN1CCCC(O)C1)NC(=O)NCc1cccs1 (centres undefined) | -0.0898 | -13.2 |
| CC1CCN(c2ncc3c(n2)CN(c2ccc4c(c2)OCO4)C3=O)CC1 | 10.8 | -21.4 |

Source: ChEMBL document CHEMBL3988442, “University of Dundee, Small-Polar-MMV Screening Library” (2021)
